# Screens (PubChem)
# HT1080NT lethal – kills 2HG-producing HT-1080-NT fibrosarcoma cells; HT-1080-NT fibrosarcoma viability, CellTiter-Glo ATP luminescence, 48 h; Potency, µM (series often up to 46.1 µM), without a hit: at the top dose activity, negative = less viability, usual class: cytotoxic; 360,000 tested, 1.6% active; AID 686970;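 also: NT is the 2HG producing partner of a matched IDH1 knockdown line; potency is read from the fitted curve at half-maximal effect; 0% = DMSO-treated cells and -100% = media-only wells without cells; nearly all actives have a fitted effect of over 55% in size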
#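 Viability by CellTiter-Glo luminescence after 48 h compound exposure at 37C of HT-1080-NT cells (750/well, RPMI, 5% FBS). % activity scaled between DMSO wells and medium-only wells, then curve-fitted and categorized by curve class.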
# DT40 TDP1 no CPT – qHTS for Inhibitors of human tyrosyl-DNA phosphodiesterase 1 (TDP1): qHTS in cells in absence of CPT | DT40 Tdp1-/- hTDP1 cells, no CPT, ATP luminescence, 48 h | Potency, µM (series often up to 46.2 µM), for the others: at the top dose activity change, negative = growth inhibition, usual class: inhibitors | 420,000 tested, 15% active; also: potency is read from the fitted curve at half-maximal effect; nearly all actives have a fitted effect of over 55% in size
#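 Cells were dispensed at 400 per well, compounds added by pin tool, plates incubated ≥48 hr at 37 °C, then CellTiter-Glo added for 30 min at room temperature before luminescence reading. Line: DT40 Tdp1-/- complemented with hTDP1; camptothecin omitted.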
# IL-1B inflam inh – inflammasome signaling inhibition, IL-1 beta readout; activity change, % at 57.5 µM; THP-1 LPS/ATP IL-1B secretion, AlphaLISA, 16 h; hits give low values; AID 743279; 360,000 tested, 4.7% active; in the data active = activity change below about -50%; inconclusive = mostly about -30% to -49%
#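 Secreted IL-1B measured by AlphaLISA bead assay after 16 h compound exposure of THP-1 cells; compounds (final up to 57.5 uM) added 1 h before LPS (250 ng/mL) and ATP (1.25 mM) stimulation; lower signal means less secretion.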
# DT40 TDP1 CPT – growth inhibition of DT40 Tdp1-/-;hTDP1 cells with camptothecin (screen for TDP1 inhibitors) | AID 686979 | chicken DT40 Tdp1-/-;hTDP1 cells + 20 nM CPT, ATP luminescence, 48 h | 420,000 tested, 12% active | Potency, µM (titrated, usually from 46.2 µM), for inactives: at the top dose activity change, negative = growth inhibition, actives largely listed as inhibitors; also: potency is read from the fitted curve at half-maximal effect; nearly all actives have a fitted effect of over 55% in size
#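 Chicken DT40 Tdp1-/- cells complemented with human TDP1, 400 cells/well, exposed to compounds plus 20 nM camptothecin for at least 48 h at 37 C; viability read as ATP content by CellTiter-Glo luminescence.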
# HT1080 IDH1KD tx – kills HT-1080 cells with IDH1 knockdown; HT-1080 IDH1 knockdown viability, ATP luminescence, 48 h; Potency, µM (top dose mostly 46.1 µM), for inactives: at the top dose activity, negative = toxicity, most hits filed as cytotoxic; 360,000 tested, 2% active; AID 686971;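 also: potency is read from the fitted curve at half-maximal effect; 0% = DMSO wells and -100% = cell-free medium wells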
#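 Knockdown cells (IDH1KD HT-1080) received compounds 2 h after plating at 750 cells/well and were kept 48 h at 37 °C in 5% FBS RPMI. A CellTiter-Glo luminescence read gave % activity for curve fitting.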
# 12-LOX inh – inhibitors of human 12S-lipoxygenase ALOX12 | Potency, µM (doses to about 108 µM), without a hit: at the top dose activity change, negative = inhibition, usual class: inhibitors | purified 12hLO, xylenol orange hydroperoxide absorbance | P18054 | 580,000 tested, 1.1% active; also: potency is read from the fitted curve at half-maximal effect
# Target sequence (P18054 whole entry, looked up): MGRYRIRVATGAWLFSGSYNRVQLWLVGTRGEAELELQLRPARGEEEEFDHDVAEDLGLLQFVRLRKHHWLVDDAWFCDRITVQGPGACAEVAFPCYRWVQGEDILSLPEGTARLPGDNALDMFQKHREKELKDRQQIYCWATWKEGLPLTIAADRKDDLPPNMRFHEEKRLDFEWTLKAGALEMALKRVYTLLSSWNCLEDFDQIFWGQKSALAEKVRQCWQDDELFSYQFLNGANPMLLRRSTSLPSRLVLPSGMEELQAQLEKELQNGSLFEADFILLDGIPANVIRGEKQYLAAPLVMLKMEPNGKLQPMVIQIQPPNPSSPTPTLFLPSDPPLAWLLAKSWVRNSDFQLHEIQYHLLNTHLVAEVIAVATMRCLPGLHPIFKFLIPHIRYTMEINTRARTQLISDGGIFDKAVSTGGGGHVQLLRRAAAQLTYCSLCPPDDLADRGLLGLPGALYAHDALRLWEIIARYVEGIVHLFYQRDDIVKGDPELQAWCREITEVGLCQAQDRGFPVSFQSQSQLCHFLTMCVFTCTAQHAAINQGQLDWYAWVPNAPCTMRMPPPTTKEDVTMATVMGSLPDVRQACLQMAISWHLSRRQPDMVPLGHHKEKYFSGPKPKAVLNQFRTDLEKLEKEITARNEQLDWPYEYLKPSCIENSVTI
#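 Purified human 12hLO at 150 nM in 25 mM Hepes, 0.01% Triton X-100, pH 7.0, preincubated 15 min at room temperature with compound. Reaction started with 40 uM arachidonic acid, 30 min at room temperature. Hydroperoxide measured by Fe-xylenol orange, 573/405 nm absorbance ratio.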
# Numbers without * were called inactive; i = inactive; ? = inconclusive; nt = not tested or not shown; [ ] = remark or other dose. This excerpt belongs to a sample that is enriched for hits. Unless noted, calls follow the shape of the dose curve; as a rule, active = well fitted curve in the direction sought with a large enough effect; inconclusive = small, poorly fitted or top-dose-only effect, or another doubt; inactive = no such curve, though single readings can be large; an effect the other way counts as inactive or inconclusive. Unless noted, % is scaled to controls: 0 for no effect and ±100 for the full control effect.
SMILES,HT1080NT lethal,DT40 TDP1 no CPT,IL-1B inflam inh,DT40 TDP1 CPT,HT1080 IDH1KD tx,12-LOX inh
COCCN1C(=O)c2cccn2CC1CNC(=O)COc1ccccc1 (configuration not stated),nt,nt,nt,nt,nt,40%
CCOc1ccc(C(O)(c2ccccc2OC)C(CN2CCCC2)c2ccccc2)cc1 (configuration not stated),-16%,8.2µM*,?,12µM*,-3%,-29%
COc1ccc(NC(=O)CC2Nc3cc(C)c(C)cc3NC2=O)c([N+](=O)[O-])c1 (configuration not stated),-1%,5.8µM*,-6,?,-3%,-10%
CCN(CC)C(=O)c1oc2ccccc2c1NC(=O)c1c(F)cccc1F,nt,nt,nt,nt,nt,-2%
CCC(CC)CN1CC2(CCN(C(=O)c3cn4cccnc4n3)CC2)OC1=O,nt,nt,nt,nt,nt,39%
CCOc1ccc2[nH]c(=O)c(CN(Cc3ccco3)C(CC)c3nnnn3Cc3ccccc3)cc2c1 (configuration not stated),-24%,?,?,?,?,-11%
Cc1ccc(S(=O)(=O)N2CCN(C3CCN(Cc4ccccc4)CC3)CC2)cc1,?,?,8,-23%,1%,?
CCCOc1cccc(-c2cc(C(=O)N/N=C/c3cccnc3)c3ccccc3n2)c1,-16%,8.2µM*,i,9.2µM*,?,114%
N#C/C(=C/c1ccc(-c2ccc(S(=O)(=O)N3CCOCC3)cc2)o1)C(=O)NC1CC1,-21%,15µM*,?,-107%,-7%,-18%
Cc1ccc(S(=O)(=O)N2CCN(Cc3cn4cccc(C)c4n3)CC2)cc1,nt,nt,nt,nt,nt,6%
Cc1ccc(Cl)cc1N1CCN(C(=O)c2ccc(CS(=O)(=O)c3ccccc3C)o2)CC1,nt,18µM*,nt,?,nt,-15%
O=C(c1ccco1)N1CCC(C2CCN(Cc3cccc(F)c3F)CC2)C1 (configuration not stated),nt,nt,nt,nt,nt,8%
Cc1ccc(C(=O)Nc2nnc(S(=O)(=O)N3c4ccccc4CC3C)s2)cc1 (configuration not stated),nt,23µM*,nt,?,nt,-13%
COc1cc(=O)n2c(c1C(=O)Nc1cc(Cl)cc(Cl)c1)CCCC2,nt,nt,nt,nt,nt,21%
O=C(NCc1ccco1)c1ccc(-c2ccc(F)c(F)c2)c2ccoc12,-20%,18µM*,-16,?,-22%,-6%
CCc1ccc(NC(=O)C2CCN(C(=O)N3CCOc4ccccc43)CC2)cc1,-2%,?,-4,26µM*,-7%,-11%[57.4 µM]
CC(C)NC(=O)c1cc2c(-c3ccc(Cl)cc3)nn(C)c2s1,0%,-20%,16,-8%,-1%,12%
Cc1nc2sccn2c1-c1csc(NCc2ccccc2)n1,?,13µM*,-73*,16µM*,7%,?
O=C(COC(=O)c1ccc(F)cc1F)Nc1cc(S(=O)(=O)N2CCOCC2)ccc1Cl,11%,-22%,-9,-1%,1%,-16%
Cc1ccc(Cl)cc1N1CCN(C(=O)C2CCCN(S(=O)(=O)c3cnc[nH]3)C2)CC1 (configuration not stated),16%,23µM*,-3,15µM*,8%,20%
COc1ccc(C2(C(=O)N3CCC[C@H]3c3nc(-c4ccccc4Cl)no3)CC2)cc1,nt,nt,nt,nt,nt,18%
CC[C@H]1CN(S(C)(=O)=O)CC[C@H]1CC(=O)NCCOC,nt,nt,nt,nt,nt,14%[176 µM]
O=C(/C=C/c1ccc(Cl)cc1)Nc1ccccc1N1CCOCC1,12%,?,0,?,11%,2%
CN(Cc1ccccc1NS(=O)(=O)c1ccc(Cl)cc1)C1CCCCC1,5%,-29%,10,?,-3%,-11%
COc1ccc(-c2oc3ccc(-c4ccc5c(c4)OCO5)cc3c2C#CC2(O)CCCCC2)cc1,?,?,13,?,?,0%
SMILES,HT1080NT lethal,DT40 TDP1 no CPT,IL-1B inflam inh,DT40 TDP1 CPT,HT1080 IDH1KD tx,12-LOX inh
CC1(C)C2CC[C@]3(C)C(CC=C4[C@@H]5C[C@@](C)(CO)[C@@H](O)C[C@]5(C(=O)O)CC[C@]43C)[C@@]2(C)CC[C@@H]1O (some centres not stated),1%,-3%,9,7%,0%,nt
C[C@H](O)[C@@H]1C(=O)N2CCc3c([nH]c4ccccc34)[C@@H]2C[C@@H]1N(C)C(=O)c1ccco1,1%,-24%,2,?,-10%,-6%
Cc1ccc(-c2cc(C(=O)N/N=C/C(Br)=C/c3ccccc3)n[nH]2)o1,21µM*,10µM*,?,12µM*,21µM*,-10%
CN(C)S(=O)(=O)N1CCCC(Cn2c(C3CC3)nc3cccnc32)C1 (configuration not stated),nt,nt,nt,nt,nt,0%
Cc1ccc(C2=CC(=O)CC(C)(C)C2)cc1,-6%,0%,12,-12%,2%,-15%
COc1ccc(C(O)c2ncc(-c3cccc(C(F)(F)F)c3)[nH]2)cc1 (configuration not stated),20%,?,-1,?,5%,-12%
Cc1ccc(-c2nnc(Nc3ccccc3)c3ccccc23)cc1S(=O)(=O)NCC1CCCO1 (configuration not stated),-19%,16µM*,-62*,26µM*,-20%,-15%
CCOC(=O)N1CCN(S(=O)(=O)c2ccc3c(c2)SC(C)C(=O)N3)CC1 (configuration not stated),-1%,9.2µM*,19,13µM*,-11%,0%
C[C@H](NC(=O)c1nc[nH]c1C(=O)N[C@@H](Cc1ccccc1)C(=O)OC(C)(C)C)C(=O)OCc1ccccc1,-1%,18µM*,28,?,2%,19%
S=c1nc[nH]c2c1sc1nc(N3CCOCC3)c3c(c12)CCCC3,15%,23µM*,-7,?,-3%,?
Cc1ccc2c(cnn2C(=O)CCCC(=O)NCc2ccc(Cl)cc2)c1,?,?,-5,23µM*,?,7%
O=C(Cc1ccccc1[N+](=O)[O-])Nc1nccs1,1%,?,15,8.2µM*,0%,-14%
N#CC1(CCCN2CCCCC2)c2ccccc2CCc2ccccc21,-16%,?,-57*,?,-5%,?
CCOC(=O)C1=CC[C@@H](c2ccccc2Cl)N(S(=O)(=O)c2ccc(C)cc2)[C@H]1C(=O)OCC,-2%,21µM*,-1,?,-12%,3%
